Mtb FBA inh: Mtb fructose-bisphosphate aldolase inhibition. hit rate 2.3% among 360,000. inhibition, % at 1 µM. purified M. tuberculosis FBA, fluorescence read-out; in the data active = inhibition above about 27%;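 note: 0% = vehicle and 100% = reference inhibitor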
Autofluor counter: flagged as autofluorescent in microsphere protease counterscreen; compound autofluorescence counterscreen, microsphere flow cytometry; hits give high values; fluorescence intensity (test concentration not listed); hit rate 3.1% among 360,000; AID 624483; in the data active = fluorescence intensity above about 16000; inconclusive = no clear call, values can overlap the other calls
BoNT F protease: inhibitors of Botulinum neurotoxin F light chain protease; AID 588497; inhibition, % at 10 µM; hit rate 0.22% among 360,000; Multiplex microsphere protease cleavage assay, flow cytometry; in the data active = inhibition above about 35%, passing the limit was not always enough; inconclusive = no clear call, values can overlap the other calls; note: plate controls were buffer without enzyme for full effect and enzyme alone for no effect
BoNT-A LC inh2: BoNT A light chain protease inhibition; inhibition, % at 10 µM; multiplex microsphere protease substrate cleavage, flow cytometry; hit rate 0.17% among 360,000; AID 588499; note: plate controls were buffer without enzyme for full effect and enzyme alone for no effect
Anthrax LF prot: blocks Bacillus anthracis lethal factor protease | multiplex microsphere protease cleavage assay, LF | P15917 | hit rate 0.12% among 360,000 | AID 588501 | inhibition, % at 10 µM; note: plate controls were buffer without enzyme for full effect and enzyme alone for no effect
GDH-TPI counter: inhibits GDH-TPI coupling enzymes, artifact for Mtb FBA screen; GDH-TPI coupled enzyme counterscreen, NADH absorbance; hit rate 1.2% among 360,000; inhibition, % at 4.8 µM; in the data active = inhibition above about 30%;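 note: 0% = DMSO wells and 100% = wells lacking the enzyme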
Active calls of the source: *; ? = inconclusive; · = no result given; + = active, no number. Shown are actives, neighbours in structure and some others; about 6.7% of the full set was active somewhere. Cut-off read from the data, not from the text of the source, unless noted: active = inhibition above about 30%; inconclusive = no clear call, values can overlap the other calls; inactive = below that.

SMILES	Mtb FBA inh	Autofluor counter	BoNT F protease	BoNT-A LC inh2	Anthrax LF prot	GDH-TPI counter
COc1ccc(C2=NN(c3nc(-c4ccc(CNC(C)=O)cc4)cs3)C(c3ccco3)C2)cc1 (stereo not drawn)	2	6486	1	5	0	11
CCOC(=O)c1cc2c(C)n(-c3ccc(N(C)C)cc3)c(C)c2cc(C(=O)OCC)c1=O	-1	18745*	6	?	1	-11
CCN(CC(=O)Nc1ccc(NC(C)=O)cc1)C(=O)c1cccc(-n2cccc2)c1	0	4310	-9	2	-4	-7
Cc1ccc(OCC(=O)N/N=C/C=C/c2ccco2)c(Br)c1	2	4864	5	-2	0	34*
COc1ccc2cc(C(=O)C3CCCN(C(=O)Cc4c(C)noc4C)C3)ccc2c1 (stereo not drawn)	182*	3943	-1	0	3	13
O=C(CCCn1c(=S)[nH]c2cc3c(cc2c1=O)OCO3)N1CCN(c2ccccn2)CC1	-4	19027*	9	?	-1	24
CC(=O)Nc1ccc2c(COC(=O)[C@@H](NS(=O)(=O)c3ccc(C)cc3)C(C)C)cc(=O)oc2c1	+	3111	-4	-1	0	23
CCC(C)NC(=O)COc1ccc(Br)c(C)c1 (stereo not drawn)	0	20456*	-3	-1	-4	-6
CSc1nc2ccc(S(=O)(=O)N3CCCC3)cc2s1	2	10287	-8	0	-2	8
CCCN(CCC)C(=O)c1ccccc1C(=O)N(CCC)CCC	-2	3866	-15	-2	-7	0
CCOc1ccc(OCc2cccc(C(=O)O)c2)cc1	2	22901*	2	2	-1	-1
CSc1nc(C)c(CCOCc2ccccc2)c(=O)[nH]1	-2	3879	16	2	-4	-10
CCC(C)Sc1ccc([C@H]2N[C@@](C)(C(=O)OC)[C@H]3C(=O)N(C)C(=O)[C@@H]23)cc1OC (stereo partly drawn)	0	4292	2	-1	-2	3
COc1cc(CNC(=O)Nc2nnc([C@H]3C[C@H](O)[C@@H](CO)O3)s2)cc(OC)c1OC	5	2871	3	0	1	9
Cc1cc(C(=O)N/N=C/C=C/c2ccc(Br)cc2)n[nH]1	0	5747	5	0	-6	42*
Cc1onc(-c2ccccc2Cl)c1C(=O)NCCn1c(C)cc2ccccc21	3	1177	-150	59*	-138	0
CC1CCCCN1Cc1c(O)ccc2c(=O)c(-c3nc4ccccc4s3)c(N)oc12 (stereo not drawn)	21	2214	1	0	-1	61*
CC1=C(C#N)C(NC(=O)c2ccc(C)cc2)(C(F)(F)F)C(=O)N1 (stereo not drawn)	-3	19042*	5	6	0	3
COc1cc(/C=N/NC(=O)CCn2cnc(-c3ccccc3)c2-c2ccccc2)ccc1O	-3	2014	-2	0	1	12
N#Cc1nc(-c2cccc3ccccc23)oc1N1CCCCC1	4	3148	-10	-1	-4	11
O=[N+]([O-])c1cccc(NN=Nc2ccccc2)c1	-1	2954	-8	-3	-11	16
COc1ccc(S(=O)(=O)N(C)C[C@H]2Oc3ccc(NS(=O)(=O)c4ccccc4)cc3C(=O)N([C@H](C)CO)C[C@@H]2C)cc1	3	2848	-6	0	-2	5
CC(NC(=O)CSc1ncnc2nc[nH]c12)c1ccccc1 (stereo not drawn)	0	21770*	4	1	-6	3
NC(=O)c1cnn2c(C(F)(F)F)cc(-c3ccccc3)nc12	3	4796	-18	0	-2	9
Cc1nc2ccc(Cl)cc2nc(C)/c1=N\O	-3	2982	-6	0	5	0
SMILES	Mtb FBA inh	Autofluor counter	BoNT F protease	BoNT-A LC inh2	Anthrax LF prot	GDH-TPI counter
CCO/C=C1/C(=O)N(C(C)=O)c2ccccc21	1	22792*	-3	?	-1	15
CC(=O)c1c(C)[nH]c(C(=O)COC(=O)c2cccnc2Cl)c1C	0	2975	-5	0	3	6
CN1C(=S)SC(N(O)C(=O)Nc2ccccc2)C1(C)C (stereo not drawn)	0	4536	11	0	-3	-5
CCc1nc(SCC(=O)N2CCN(c3ccccc3)CC2)c2oc3ccccc3c2n1	-2	17485*	-8	-6	-9	12
COc1ccc2sc(-c3ccc(S(C)(=O)=O)cc3)c(C#CCO)c2c1	21	2917	8	4	6	34*
Cc1cccc(NC(=O)Cn2cccc2)c1	-6	20306*	-2	-2	-2	-11
O=C(Cc1ccc(S(=O)(=O)N2CCOCC2)s1)N1CCN(S(=O)(=O)c2ccccc2F)CC1	-2	2996	18	2	-2	-5
COCc1nnc(NC(=O)c2cc(Cl)ccc2OC)s1	2	23665*	-5	-2	-1	-11

Compound activity as filed in PubChem.
